# From PubChem BioAssay AID1347417 (National Center for Advancing Translational Sciences (NCATS), 2020)
# The campaign covered roughly 120,000 compounds. About 5,300 (4.4%) were called active. Where a call stands in place of a potency, no number is given. Inconclusive results (about 22%) are left out. Only a selection was taken, and actives are over-represented in it overall. Values without a mark were called inactive. Calls come from the whole dose curve; as a rule, active = well fitted inhibition curve with a large enough effect; inconclusive = small, poorly fitted or top-dose-only effect; inactive = no such curve, though single readings can be large or run the other way.
# Test: qHTS Primary assay for Inhibitors of Plasmodium falciparum Dd2 growth in vitro; note: nearly all actives have a fitted effect of over 65% in size
# Conditions: P. falciparum Dd2 growth, SYBR Green, 72 h; series mostly up to 28.9 µM
# Procedure, shortened: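 Infected erythrocytes (Dd2, 0.3% parasitemia, 2.5% hematocrit final) are added to compound in RPMI-1640/Albumax II medium, grown 72 h at 37C in low oxygen, then lysed with saponin/Triton-X containing SYBR Green and read by fluorescence.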
# Potency is the fitted concentration of half-maximal effect.
Structure (SMILES),Potency,"activity, negative = inhibition"
O=C(CN1CC2CC(C1)[C@H]1CCCC(=O)N1C2)N1CCN(c2ccccn2)CC1 (some centres not stated),inactive,
CCc1ccc(CNC(=O)C2CCN(c3nnc(C)c4c(C)n(-c5ccc(C)cc5)nc34)CC2)cc1,10 µM (active),
O=C(Nc1ccc2ncnc(N3CCCCC3)c2c1)c1ccc2c(c1)OCO2,inactive,
O=C1CCN(C(=O)C2CCN(C(=O)NC3CCCCC3)CC2)CCCCCCN1,inactive,
C=CCNC(=O)CCc1c(CC)nn(-c2ccccc2)c1Oc1ccccc1OC,inactive,
CCn1c(=O)c2ccnn2c2ccc(C(=O)NC3CCCCC3)cc21,inactive,
O=C(Nc1ccccc1Cl)N1CCc2nc3cc[nH]n3c(=O)c2C1,,-0.962% [at 5.79 µM]
CC(C)CCN1CCC(N2CCN(C(=O)C3CCC3)CC2)C1=O (configuration not stated),inactive,
CC1CCC2(CC1)OCC(C(=O)NCc1ccc3c(c1)OCO3)N2C(=O)c1ccccc1F (configuration not stated),inactive,
O=C(Cc1cccc(Cl)c1)NCc1nnc2ccc(-c3ccccc3)nn12,inactive,
O=C1[C@H]2CN(Cc3ccccc3F)C[C@H]2C(=O)N1CCN1CCc2ccccc2C1,5.01 µM (active),
CCOC(=O)c1ccc(NC(=O)Cn2nc3c(cc2=O)CN(C(C)=O)CC3)cc1,inactive,
O=C(CN1C(=O)COc2ccc(C(=O)COc3ccc(Cl)cc3F)cc21)NCCc1ccccc1,inactive,
Cc1cccc(Nc2cc(C)nc(-n3nc(C)cc3C)n2)c1,5.62 µM (active),
O=C(NCC1(COc2cccnc2)C[C@@H](O)[C@@H](O)C1)C1CCCC1 (some centres not stated),inactive,
Cc1ccc(CNC(=O)c2ccc(OC3CCN(S(C)(=O)=O)CC3)c(Cl)c2)s1,inactive,
Cc1nn(-c2ccc(C(C)C)cc2)c(C)c1[C@@H]1C=C[C@@H](NC(=O)CC2(CC(=O)O)CCCC2)C1,inactive,
COc1cc(-c2ccnc3nc(C4CC4)nn23)cc(OC)c1OC,inactive,
COc1ccccc1CNC(=O)CN1CCCC(CO)(CC2CC2)C1 (configuration not stated),inactive,
O=C(NC(C(=O)N1CCCCC1)C1CCN(C(=O)c2ccc(Cl)cc2)CC1)c1ccccc1 (configuration not stated),5.01 µM (active),
CCOC(=O)c1c(NC(=O)c2cc(-c3ccc(Cl)cc3)on2)sc2c1CCCC2,inactive,
C=CCNC(=O)N1CC[C@H]2CC(=O)N(c3ccccc3)CC[C@H]2C1,inactive,
COc1ccc(-c2cc(N3CCCC(NC(=O)c4ccsc4)C3)n[nH]2)cc1 (configuration not stated),inactive,

Structure (SMILES),Potency,"activity, negative = inhibition"
Cc1ccc(C)c(C(=O)NC2CCN(c3cnn(CC4CC4)c(=O)c3)CC2)c1,inactive,
O=C(C1CC1)N1CCc2cc(Br)cc(S(=O)(=O)N3CCN(c4ccccc4F)CC3)c21,inactive,
COCCNC(=O)CC[C@]12CC[C@](C)(O)C[C@H]1C(C)(C)C[C@@H]2NC(=O)c1ccc(C(F)(F)F)cc1,inactive,
COc1ccc(-n2nc(C)c([C@H]3C=C[C@@H](OC(=O)Nc4cccc(F)c4)C3)c2C)cc1,10 µM (active),
Cc1ccccc1CN1CCC(N2CCCC(C(=O)NC3CC3)C2)CC1 (configuration not stated),inactive,
Cc1cc(F)ccc1NC(=O)CCC1CCCN(C(=O)c2ccc(Cl)s2)C1 (configuration not stated),inactive,
COc1ccccc1C(=O)N1CCCN(CCc2ccccc2)c2ccccc21,11.2 µM (active),
Cc1cc(NC(=O)c2ccc(Cn3ccn4nc5c(c4c3=O)CCCC5)cc2)ccc1F,inactive,
COc1ccc(N2CCN(C(=O)c3ccc4c(Cl)c5c(nc4c3)CCCC5)CC2)cc1,inactive,
O=C1CC(NCc2ccoc2)CN1CCc1cccc(Cl)c1 (configuration not stated),10 µM (active),
CCOCCCNC(=O)N1C[C@@H](Oc2cccnc2)C[C@@H]1C(=O)N1CCOCC1,inactive,
CCOc1ccc(NC(=O)CN2CCN(CC(=O)Nc3ccc(OC)cc3)CC2)cc1,inactive,
Cc1ccsc1CN1CCCCCNC(=O)[C@@H]2CCC[C@@H]21,inactive,
CC[C@H]1CN2CC[C@H]1C[C@@H]2CNC(=O)c1ccc(N(C)C)cc1,inactive,
O=C1CCN(Cc2ccc3c(c2)CCO3)CCOCCN1,inactive,
CC1=C(c2ccc(Cl)cc2)S(=O)(=O)N=C1N1CCN(c2cc(C)ccc2C)CC1,inactive,
CCN1CCN(CCCNC(=O)c2ccc3c(c2)sc2nc(-c4ccc(OC)cc4)cn23)CC1,3.16 µM (active),
Cc1nn(-c2ccccc2)c(C)c1[C@@H]1C=C[C@@H](NC(=O)c2ccc3c(c2)OCO3)C1,inactive,
COc1cccc(-c2ccnc3nc(-c4ccccc4OC)nn23)c1,inactive,
COCCn1ncc(N2CCC(NC(=O)C3CCC3)CC2)cc1=O,inactive,
COCCN1C(=O)[C@H]2CN(Cc3ccsc3)C[C@H]2C1=O,inactive,
COc1ccccc1C(=O)NCc1ccnc2[nH]ccc12,inactive,
COc1ccccc1-c1cc([C@H]2CN3CC[C@H]2C[C@@H]3CNCc2cccc(C#N)c2)n(C)n1,inactive,

Structure (SMILES),Potency,"activity, negative = inhibition"
CO[C@H]1[C@H](NC(=O)c2cnc3ccccc3c2)c2ccccc2C12CCNCC2,inactive,
COc1ccc(-c2nccc3c(=O)cc(N(C)c4ccccc4)oc23)cn1,inactive,
CCN(CC)c1ccc(NC(=O)CN2CCN(CC(=O)Nc3ccc(Cl)cc3)CC2)cc1,8.91 µM (active),
O=C(c1ccc(F)cc1)N1CCCC(c2nn(-c3cccc(Cl)c3)c(=O)[nH]2)C1 (configuration not stated),inactive,
CCCCNC(=O)C1CCCN(c2nnc(C)c3c(C)n(-c4ccc(Cl)cc4)nc23)C1 (configuration not stated),inactive,
COc1ccccc1-c1cc(C(F)(F)F)nc(S(=O)(=O)CCCC(=O)Nc2cc(C)ccc2O)n1,inactive,
CC(C)N1C(=O)CO[C@H]2CCN(CCCc3ccccc3)CC[C@@H]21,inactive,
Cc1ccc(C(=O)Nc2ccc3ncnc(N4CCCCC4)c3c2)s1,inactive,
COc1cccc(NC(=O)Nc2ccc3c(c2)N(C)C(=O)c2ccccc2S3)c1,12.6 µM (active),
NS(=O)(=O)c1ccc(NC(=O)COc2ccc(S(=O)(=O)NC3CCCCC3)cc2)cc1,inactive,
CCN1C(=O)CCN(C(=O)c2cnn(C)c2)CC12CCOCC2,inactive,
O=C(CCNc1c(-c2ccccc2)nc2cnccn12)N1CCC(N2CCCCC2)CC1,inactive,
CCCn1c2ccccc2c2cnn(CC(=O)N(C)c3ccccc3CC)c(=O)c21,inactive,
COc1ccccc1-c1cc(-c2cn[nH]c2)c2cncn2c1,12.6 µM (active),
CCCCN1C(=O)c2[nH]nc(-c3ccccc3O)c2C1c1cccc(OCc2ccccc2)c1 (configuration not stated),3.16 µM (active),
CC1CCC(NC(=O)CN2C(=O)NC3(CCS(=O)(=O)CC3)C2=O)CC1 (configuration not stated),inactive,
Cn1cc(-c2cc(-c3cccnc3)c3cncn3c2)cn1,inactive,
O=C(CC1CCCN(c2cnn(CC3CC3)c(=O)c2)C1)NCc1cc(F)cc(F)c1 (configuration not stated),inactive,
CSc1ccccc1NC(=O)CCS(=O)(=O)c1nc(-c2cccs2)cc(C(F)(F)F)n1,inactive,
CN1C(=O)CC(C(=O)O)C12CCN(Cc1cccc(OC(F)F)c1)CC2 (configuration not stated),inactive,
CN1c2cc(C(=O)Nc3ccccc3)ccc2C(=O)N2CCCCCC21 (configuration not stated),inactive,
CC(C)c1ccc2oc(-c3cc(NC(=O)c4cccs4)ccc3Cl)nc2c1,inactive,
COc1ccc(Cn2ccnc2SCC(=O)Nc2ccc3c(c2)OCO3)cc1,inactive,

Structure (SMILES),Potency,"activity, negative = inhibition"
O=C(COc1ccccc1)NCc1ccc2c(c1)CCN2C(=O)c1ccc(F)cc1,inactive,
N#CCCN1CCN(C(=O)c2cn3ccnc(-c4ccccc4)c3n2)CC1,inactive,
CC(c1cccs1)N(C)Cc1ccncc1 (configuration not stated),inactive,
O=C(Cn1nc(-c2ccccc2)n(CCc2ccccc2)c1=O)NC1CC1,inactive,
CNc1ccc(OC2CCN(C(=O)NCCc3ccccc3)CC2)nc1,inactive,
COc1cccc(-c2nc(N3CCOCC3)cc3c2CN(CC2CC2)C3=O)c1,11.2 µM (active),
O=C(NCCn1ccn2nc(-c3ccc(F)cc3)cc2c1=O)c1ccco1,inactive,
CCOc1ccc(C(=O)N2CCN(CCc3ccccn3)CC2)cc1,2.82 µM (active),
O=C(CC1CCCC1)N1CCOc2ccc(CN3CCc4ccccc4C3)cc2C1,5.01 µM (active),
Cc1ccc(NC(=O)c2cnc(-c3ccccc3)nc2-c2ccncc2)cc1C,inactive,
COC1C(=O)N(c2cccc(F)c2)C12CCN(C(=O)NCc1ccc(C)cc1)CC2 (configuration not stated),inactive,
COc1ccc(-c2nc(Cn3c(=O)cc(C)c4c(C)nn(-c5ccccc5)c43)c(C)o2)cc1OC,inactive,
CCc1ccc(NC(=O)c2cc(S(=O)(=O)NC3CCCCCC3)ccc2F)cc1,7.94 µM (active),
CCCN1CCN(C(=O)CC2CCCN(c3cnn(CCOC)c(=O)c3)C2)CC1 (configuration not stated),inactive,
COc1ccc(CNC(=O)NCC(=O)N2CCCCCCNC(=O)CC2c2ccccc2)cc1 (configuration not stated),8.91 µM (active),
Cc1ccc2[nH]nc(C(=O)N3C[C@@H](C(=O)O)[C@H](c4ccc(F)cc4)C3)c2c1,inactive,
CCOC(=O)C1=CN(CC(=O)Nc2cccc(C(C)C)c2)S(=O)(=O)N=C1C,inactive,
Cc1cccc(CC(=O)N2C[C@@H](COc3ccccc3)[C@H](C(N)=O)C2)c1,inactive,
O=C1CC(c2ccccc2)N(Cc2ccncc2)CCCN(Cc2cccnc2)CCN1 (configuration not stated),4.47 µM (active),
COc1ccc(C(=O)Nc2cccc(-c3nnc4n3CCCC4)c2)cc1,10 µM (active),
CC(C)Cn1c(-c2ccc(S(=O)(=O)N3CCOCC3)cc2)csc1=Nc1cc(Cl)ccc1Cl,10 µM (active),
Cn1nc(-c2ccc(F)cc2)cc1[C@H]1CN2CC[C@H]1C[C@@H]2CNCc1ccccn1,2.82 µM (active),
O=C(NCc1ccccc1)[C@H]1CN2CCC1C[C@@H]2Cn1cc(-c2ccc(F)cc2)nn1 (some centres not stated),inactive,
